About 79,000 compounds went through this panel and 15% of them were active in at least one assay; those are over-represented in the sample as a whole. The source made the active and inactive calls. No stated cut-off is given here; in the data, active means growth inhibition above about 70%; inactive means the rest.
What was measured:
[1] = NCI Yeast Anticancer Drug Screen. Data for the rad50 strain (AID 155);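 further: 0% = growth of vehicle-only cultures of the same strain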; conditions: S. cerevisiae rad50 strain growth inhibition, hits give high values
How it was run: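 Yeast carrying a defined DNA repair defect were exposed to test compounds, and growth was compared with vehicle-treated controls to give percent inhibition.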

[2] = NCI Yeast Anticancer Drug Screen. Data for the mec2-1 strain (AID 157); conditions: S. cerevisiae mec2-1 strain, hits give high values
How it was run: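 Test agents were screened against the mec2-1 yeast strain, with defined DNA repair or cell cycle alteration. Growth was scored as inhibition against vehicle-only controls.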

[3] = NCI Yeast Anticancer Drug Screen. Data for the sgs1 mgt1 strain (AID 161);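 further: 0% = growth of cultures given vehicle only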; conditions: S. cerevisiae sgs1 mgt1 strain, hits give high values
How it was run: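 Mutant yeast exposed to compound; growth scored against vehicle-only wells.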

[4] = NCI Yeast Anticancer Drug Screen. Data for the cln2 rad14 strain (AID 165);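 further: 0% = growth equal to vehicle treated cultures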; conditions: S. cerevisiae cln2 rad14 strain, hits give high values
How it was run: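 Growth of compound-exposed yeast (cln2 rad14 genotype) measured and expressed as inhibition relative to vehicle.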

[5] = NCI Yeast Anticancer Drug Screen. Data for the bub3 strain (AID 167); conditions: S. cerevisiae bub3 mutant strain, hits give high values
How it was run: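 Compounds were applied to a genetically altered yeast strain carrying a cell-cycle control defect. Growth inhibition was scored against vehicle-treated controls.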

[6] = NCI Yeast Anticancer Drug Screen. Data for the mlh1 rad18 strain (AID 175); conditions: S. cerevisiae mlh1 rad18 strain growth inhibition, hits give high values
How it was run: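 In this whole-cell yeast screen, a strain with altered DNA damage repair is challenged with compound, and its growth is measured against matched vehicle-treated controls.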

[7] = at 5.0 µM (retest, dose inferred, filed as 0.5)
[8] = at 50.0 µM (retest, dose inferred, filed as 5.0)

Measured: growth inhibition

COCCOCCOC(=O)CBr
active: [1]; [8] 96% | [1]; at 50.0 µM 86.1% | [2]; [8] 96% | [2]; at 50.0 µM 82.5% | [3]; [8] 97% | [3]; at 50.0 µM 88.7% | [5]; [8] 94% | [5]; at 50.0 µM 77.8% | [6]; [8] 97% | [6]; at 50.0 µM 92.2%
inactive: [1]; [7] -2% | [2]; [7] -7% | [3]; [7] 1% | [4]; [7] 1% | [4]; [8] 68% | [4]; at 50.0 µM 40.7% | [5]; [7] -3% | [6]; [7] -3%

Cc1ccc(NCc2ccccc2)cc1[As](=O)(O)O
inactive: [1]; [7] -1% | [1]; at 50.0 µM 47% | [2]; [7] -2% | [2]; at 50.0 µM 12.9% | [3]; [7] -4% | [3]; [8] 67% | [3]; at 50.0 µM 8.3% | [4]; [7] -5% | [4]; at 50.0 µM -16.8% | [5]; [7] -2% | [5]; at 50.0 µM 41.5% | [6]; [7] -1% | [6]; at 50.0 µM 66.3%
active: [1]; [8] 97% | [2]; [8] 96% | [4]; [8] 94% | [5]; [8] 99% | [6]; [8] 99%

CC(Br)C(=O)C(CCN(C)C)(c1ccccc1)c1ccc(Br)s1 (configuration not stated)
inactive: [1]; [7] -9% | [1]; [8] 13% | [1]; at 50.0 µM 4% | [2]; [7] -9% | [2]; [8] -6% | [2]; at 50.0 µM 0.55% | [3]; [7] -25% | [3]; [8] 10% | [3]; at 50.0 µM 0.8% | [4]; [7] -12% | [4]; [8] 2% | [5]; [7] -11% | [5]; [8] -5% | [5]; at 50.0 µM 16.1% | [6]; [7] -6% | [6]; [8] 14% | [6]; at 50.0 µM 11.9%
active: [4]; at 50.0 µM 80.6%

O=C1CCC(=O)N1SC(Cl)(Cl)Cl
active: [1]; at 50.0 µM 99.7% | [2]; at 50.0 µM 99.7% | [3]; at 50.0 µM 99.7% | [4]; at 50.0 µM 99% | [5]; at 50.0 µM 99.5% | [6]; at 50.0 µM 99.5%
inactive: [1]; [7] 21% | [1]; [8] 26% | [2]; [7] 20% | [2]; [8] 4% | [3]; [7] 7% | [3]; [8] 6% | [4]; [7] -11% | [4]; [8] -13% | [5]; [7] -12% | [5]; [8] 2% | [6]; [7] 2% | [6]; [8] 18%

Cc1sc(Cc2ccccc2)nc1-c1ccc(N=Cc2ccc(N(CCCl)CCCl)cc2)cc1
inactive: [1]; [7] 20% | [2]; [7] 2% | [3]; [7] -108% | [4]; [7] -1% | [5]; [7] 2% | [6]; [7] 58%
active: [1]; [8] 95% | [1]; at 50.0 µM 96.2% | [2]; [8] 98% | [2]; at 50.0 µM 93.8% | [3]; [8] 98% | [3]; at 50.0 µM 96% | [4]; [8] 90% | [4]; at 50.0 µM 93.6% | [5]; [8] 96% | [5]; at 50.0 µM 89% | [6]; [8] 97% | [6]; at 50.0 µM 96.2%

O=C(N/N=C/c1cc(Br)cc(Br)c1[O-])c1ccccc1O.O=C(N/N=C/c1cc(Br)cc(Br)c1[O-])c1ccccc1O.[Mn+2]
active: [1]; [7] 96% | [1]; [8] 94% | [1]; at 50.0 µM 97.6% | [2]; [7] 98% | [2]; [8] 96% | [2]; at 50.0 µM 95.7% | [3]; [7] 98% | [3]; [8] 93% | [3]; at 50.0 µM 93.2% | [4]; [7] 93% | [4]; [8] 90% | [4]; at 50.0 µM 97.3% | [5]; [7] 96% | [5]; [8] 94% | [5]; at 50.0 µM 96% | [6]; [7] 96% | [6]; [8] 94% | [6]; at 50.0 µM 98%

CCC[CH2][Sn]1([CH2]CCC)[O]C(=O)c2cccc(OC)c2[O]1
active: [1]; [7] 93% | [1]; [8] 99% | [1]; at 50.0 µM 97.8% | [2]; [7] 95% | [2]; [8] 99% | [2]; at 50.0 µM 98% | [3]; [7] 93% | [3]; [8] 98% | [3]; at 50.0 µM 99.2% | [4]; [7] 93% | [4]; [8] 98% | [4]; at 50.0 µM 98.4% | [5]; [7] 94% | [5]; [8] 97% | [5]; at 50.0 µM 98.4% | [6]; [7] 88% | [6]; [8] 98% | [6]; at 50.0 µM 98.9%

COc1ccc([As+](c2ccccc2)(c2ccccc2)c2ccccc2)cc1
active: [1]; [7] 82% | [1]; [8] 98% | [1]; at 50.0 µM 99.1% | [2]; [7] 88% | [2]; [8] 99% | [2]; at 50.0 µM 98.8% | [3]; [7] 93% | [3]; [8] 99% | [3]; at 50.0 µM 98.7% | [4]; [7] 77% | [4]; [8] 98% | [4]; at 50.0 µM 99% | [5]; [7] 95% | [5]; [8] 99% | [5]; at 50.0 µM 99% | [6]; [7] 91% | [6]; [8] 98% | [6]; at 50.0 µM 99%

COc1cc(OC)c(/C=C(\C)[N+](=O)[O-])cc1Br
inactive: [1]; [7] 1% | [1]; [8] 1% | [2]; [7] 3% | [2]; [8] 3% | [3]; [7] 2% | [3]; [8] -16% | [4]; [7] 3% | [4]; [8] 0% | [4]; at 50.0 µM 66.2% | [5]; [7] -1% | [5]; [8] 0% | [6]; [7] 2% | [6]; [8] 1%
active: [1]; at 50.0 µM 96.5% | [2]; at 50.0 µM 84.9% | [3]; at 50.0 µM 88% | [5]; at 50.0 µM 92.2% | [6]; at 50.0 µM 98.7%

Source: PubChem BioAssay (NCI)
